Shown are actives, neighbours in structure and some others; about 7.3% of the full set was active somewhere.
ELG1 genotoxic – qHTS screen for small molecules that induce genotoxicity in human embryonic kidney (HEK293T) cells expressing luciferase-tagged ELG1. HEK293T ELG1-luciferase reporter, luminescence, 16 h. Potency, µM (titrated, usually from 46 µM), for inactives: at the top dose activity change, positive = activation, most hits filed as activators. 330,000 tested, 1.3% active; also: % of control where 0% means no effect; nearly all actives have a fitted effect of over 60% in size
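HEK293T cells expressing luciferase-tagged ELG1 were treated with compound or DMSO for 16 hr at 37°C. Luciferase activity was then read after 30 min with ONE-Glo at room temperature; rising signal flags genetic stress.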
SMN2 splice enh – qHTS Assay for Enhancers of SMN2 Splice Variant Expression; 210,000 tested, 2.8% active; HEK293 SMN2-luciferase splicing reporter, luminescence, 30-36 h; Potency, µM (doses to about 46.1 µM), inactives show at the top dose activity change, positive = activation, usual class: activators; AID 1458, 2008; also: % of control where 0% means no effect; nearly all actives have a fitted effect of over 55% in size
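HEK293 cells carry an SMN2 minigene-luciferase reporter in which exon 7 inclusion puts luciferase in frame. Cells were seeded at 2000 cells/well, attached for 10-12 hours, then exposed to compounds for 30-36 hours at 37C before ONE-Glo luminescence.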
FLuc counter – qHTS profiling assay for firefly luciferase inhibitor/activator using purifed enzyme and Km concentrations of substrates (counterscreen for miR-21 project) | Luciferin 4-monooxygenase (Photinus pyralis), P08659 | purified FLuc, Km substrates, luminescence inhibition | Potency, µM (doses to about 57.5 µM), without a hit: top-dose activity change, negative = inhibition, most hits filed as inhibitors | 360,000 tested, 6.9% active;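 also: plate controls were vehicle for no effect and reference inhibitor for full effect; nearly all actives have a fitted effect of over 55% in size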
Target sequence (P08659 whole entry, looked up): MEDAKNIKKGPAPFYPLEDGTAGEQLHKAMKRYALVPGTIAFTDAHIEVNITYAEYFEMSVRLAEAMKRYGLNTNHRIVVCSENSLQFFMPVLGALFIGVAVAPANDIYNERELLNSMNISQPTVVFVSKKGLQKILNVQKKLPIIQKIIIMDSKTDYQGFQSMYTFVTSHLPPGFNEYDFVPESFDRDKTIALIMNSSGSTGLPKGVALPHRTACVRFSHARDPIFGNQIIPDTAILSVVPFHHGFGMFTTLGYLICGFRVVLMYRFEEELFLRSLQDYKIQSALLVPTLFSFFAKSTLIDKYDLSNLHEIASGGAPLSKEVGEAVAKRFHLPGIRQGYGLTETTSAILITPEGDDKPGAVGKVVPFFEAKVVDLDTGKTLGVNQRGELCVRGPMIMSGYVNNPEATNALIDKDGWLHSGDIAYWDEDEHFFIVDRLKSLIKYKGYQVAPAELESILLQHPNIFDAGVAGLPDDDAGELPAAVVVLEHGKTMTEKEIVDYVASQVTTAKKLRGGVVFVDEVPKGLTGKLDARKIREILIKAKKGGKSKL
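Biochemical qHTS of compounds, final roughly 60 µM downward over six points, against 10 nM purified firefly luciferase using Km concentrations of substrates (10 uM D-luciferin, 10 uM ATP) in Tris acetate pH 7.5 buffer; luminescence output.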
NPC1 prom act – qHTS Assay for NPC1 Promoter Activators; 320,000 tested, 2.4% active; AID 485313, 2010; Potency, µM (doses to about 9.22 µM), without a hit: at the top dose activation, usual class: activators; Huh7 NPC1 promoter luciferase reporter, 24 h; also: % of control where 0% means no effect; nearly all actives have a fitted effect of over 60% in size
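Huh7 cells stably carrying NPC1 promoter–luciferase, plated in Opti-MEM with 10% FBS for 2 h, were exposed to compound in DMSO for 24 h at 37 °C; luciferase reagent was added for 10 min and luminescence read.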
Rab9 prom act – qHTS Assay for Rab9 Promoter Activators. Huh7 Rab9 promoter-luciferase reporter, luminescence, 24 h. Potency, µM (series often up to 9.22 µM), without a hit: at the highest dose activation, negative = inhibition, actives largely listed as activators. 320,000 tested, 2.8% active. AID 485297, 2010; also: % of control where 0% means no effect; nearly all actives have a fitted effect of over 60% in size
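Measured in stably transfected Huh7 cells bearing a Rab9 promoter–luciferase construct: 24 h compound treatment at 37 °C, followed by luminescence detection.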
KinaseGlo FLuc – Counterscreen for Luciferase (Kinase-Glo TM) Inhibition | Kinase-Glo luciferase, ATP luminescence, 8 min | Potency, µM (highest dose often 38.3 µM), without a hit: at the top dose activity change, negative = inhibition, hits mostly inhibitors | 200,000 tested, 0.28% active | AID 1379, 2008; also: % is scaled to controls: 0 for no effect and ±100 for the full control effect; nearly all actives have a fitted effect of over 60% in size
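Light output from Kinase-Glo luciferase with luciferin and 10 uM ATP in 50 mM imidazole pH 7.2, KCl, MgCl2, Tween 20, BSA; compound pin-delivered, 8-min ambient incubation, then luminescence read.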
Numbers without * were called inactive; ? = inconclusive; nt = no result shown; [ ] = remark or other dose. Calls follow the shape of the dose curve; as a rule, active = well fitted curve in the direction sought with a large enough effect; inconclusive = small, poorly fitted or top-dose-only effect, or another doubt; inactive = no such curve, though single readings can be large; an effect the other way counts as inactive or inconclusive. Potency is read from the fitted curve at half-maximal effect.

SMILES | ELG1 genotoxic | SMN2 splice enh | FLuc counter | NPC1 prom act | Rab9 prom act | KinaseGlo FLuc
Nc1nc2ccccc2n1C(=O)c1cccs1 | ? | 11µM* | 2.7µM* | ? | 0.79µM* | ?
COc1cc(/C=N/NC(=O)c2cc(-c3ccccc3)nc3ccccc23)ccc1O | -6% | nt | 11µM* | 0% | -3% | nt
CC(=O)Nc1ccc(/C=C/c2ccc3cccc([N+](=O)[O-])c3n2)cc1 | -3% | nt | ? | 17% | -1% | nt
COc1ccc(OC)c(NC(=O)CSc2nnc(NC(=O)c3ccco3)s2)c1 | -3% | nt | 27µM* | 8% | 11% | nt
CC12CCC(C(=O)NNc3ccccc3)(C(=O)C1=O)C2(C)C (stereo not given) | 12% | nt | -3% | -2% | -4% | nt
Nc1c(C(=O)O)cnc2c(-c3ccc(Cl)cc3)cnn12 | ? | 11µM* | 3µM* | 1.4µM* | 1µM* | -17%
O=C(NC1CCCC1)c1n[nH]c2ccccc12 | ? | nt | 24µM* | 3.2µM* | 2.8µM* | -12%
O=C(/C=C/c1ccc(O)c(O)c1)NC(=O)c1ccccc1O | ? | 32µM* | 9.5µM* | ? | 11% | -3%
Cc1cc2c(c(=O)n1Cc1cccnc1)C(c1cccs1)C(C#N)=C(N)O2 (stereo not given) | -6% | -17% | 3% | -1% | 5% | 3%
CN(C)c1ccc(C(=O)NNC(=O)Nc2ccccc2)cc1 | 5% | -6% | -1% | 17% | 24% | -3%
Cc1ccc2nc(NC(=O)C3CCCN(S(=O)(=O)c4cnc[nH]4)C3)sc2c1 (stereo not given) | 5% | ? | 12µM* | ? | ? | 1%
CC(On1c(-c2ccccc2)nc2ccc(Cl)cc21)C(=O)O (stereo not given) | 6% | 8% | ? | -3% | 9% | 2%
CCOC(=O)c1cc(-c2ccc(OC(F)F)cc2)nc2c1c(=O)[nH]c(=O)n2C | 6% | 0% | 0% | -3% | -4% | -2%
O=C1CC(c2cccc(Oc3ccccc3)c2)NC(=O)N1 (stereo not given) | 0% | 5% | 6% | 7% | -1% | -3%
CCN(C(=O)C(C)Sc1ccc(S(=O)(=O)N2CCOCC2)cn1)c1ccccc1 (stereo not given) | 0% | nt | 3% | 0% | -1% | nt
CCOc1ccc(S(=O)(=O)N(CC(=O)N/N=C/c2ccc(-c3ccc([N+](=O)[O-])cc3)o2)c2ccccc2)cc1 | -2% | -21% | 0% | -18% | -13% | -6%
CC(C)OC(=O)c1cccnc1SCC(=O)Nc1ccc(C(F)(F)F)cc1Cl | nt | nt | 1% | nt | nt | nt
O=C(COc1ccc(Br)cc1)Nc1ccncc1 | 0% | 8% | ? | -3% | 1% | 0%
CCc1cc(C(=O)Cc2nc3ccccc3s2)c(O)cc1OCC(=O)O | 2% | nt | 21µM* | 2% | 12% | nt
COc1ccc(NC(=O)c2onc(C)c2Cl)cc1OC | 7% | -6% | ? | 6% | 14% | 4%
CCN(CC)S(=O)(=O)c1cccc(NC(=O)/C=C/c2ccc([N+](=O)[O-])cc2)c1 | -1% | -13% | -16% | -1% | -3% | 4%
O=C(Cc1ccccc1)Nc1ccc(NC(=O)c2ccccc2)nc1 | ? | nt | ? | 2.8µM* | 2.2µM* | nt
CC(C)(C)NC(=O)CN(C(=O)C(=O)Nc1ccc2c(c1)OCCO2)C1CCCC1 | -1% | nt | 2% | -1% | 5% | nt
O=C(Nc1ccc2[nH]ccc2c1)c1ccc(F)cc1 | ? | nt | 1.5µM* | 0.4µM* | 0.5µM* | nt
Cc1ccc(S(=O)(=O)N2CCN(C(=O)CN3C(=O)NC4(CCOc5ccccc54)C3=O)CC2)cc1 (stereo not given) | -1% | -17% | 6% | -3% | -1% | 2%
SMILES | ELG1 genotoxic | SMN2 splice enh | FLuc counter | NPC1 prom act | Rab9 prom act | KinaseGlo FLuc
CS(=O)(=O)c1ccc2nc(NC(=O)c3ccc(Cn4cc(Br)cn4)o3)sc2c1 | -3% | nt | 4.8µM* | ? | 20% | nt
COc1ccc(/C=C2/SC(=S)N(CCCC(=O)Nc3cccc(O)c3)C2=O)cc1 | 6% | nt | 13µM* | -4% | -7% | nt
COc1cc(C=O)ccc1OCCCOc1ccccc1C(=O)O | -3% | 14% | 1.9µM* | ? | ? | -5%
Cc1ccc(C(=O)COC(=O)c2cccc(NC(=O)c3ccc(Cl)cc3Cl)c2)cc1 | nt | ? | 0.85µM* | nt | nt | nt
Cc1ccc(/C=N/NC(=O)c2ccccn2)s1 | ? | 4µM* | ? | 1.3µM* | 0.5µM* | ?
O=C(Nc1ccc(S(=O)(=O)N2CCCCC2)cc1)c1ccccc1F | -9% | nt | 5% | -8% | -4% | nt
COc1cccc(-c2noc(-c3cccs3)n2)c1 | 1.3µM* | 13µM* | 2.1µM* | ? | 1µM* | -4%
Cc1ccc(S(=O)(=O)N/N=C/c2ccccc2O)cc1[N+](=O)[O-] | 11% | -25% | 15µM* | -1% | -1% | 5%
CCOC(=O)N1N=C(c2ccccc2)CC1(O)C(C)(F)F (stereo not given) | 0% | 8% | 6% | -4% | -5% | -1%
CCCNCc1nnc(-c2ccccc2Cl)o1 | 8% | 24% | -25% | 2% | 0% | 15%
Cc1cc(NCc2ccccn2)n2ncc(-c3ccccc3)c2n1 | ? | nt | 4.3µM* | 0.5µM* | ? | nt
COc1cc(Cl)ccc1OCc1cc(C(=O)NCC(C)(C)N2CCOCC2)no1 | 13% | nt | 15µM* | 23% | 29% | nt
CCOc1ccc2nc(NC(=O)CS(=O)(=O)c3ccc(C)cc3)sc2c1 | 13% | 9% | 21µM* | 6% | 1% | -1%
COc1ccc(C2Nc3ccccc3C(=O)N2c2ccccc2)cc1Cn1cc([N+](=O)[O-])cn1 (stereo not given) | -4% | 3% | -3% | 2% | -4% | 4%
CCOc1ccc(NC(=O)NC2CCCCCCC2)cc1 | 10µM* | nt | 5.4µM* | 1.8µM* | 3.5µM* | nt
C/C(=N\NC(=O)c1cccnc1)c1ccc(Br)cc1 | 10% | nt | ? | 17% | 6% | nt
CCN(CC)c1ccc(CN2CCC(C(=O)NCc3ccc(C)cc3)CC2)cc1 | 3% | nt | 24µM* | 0% | 12% | -2%
NC(=O)c1ccc(NC(=O)Nc2ccc3c(c2)OCO3)cc1 | ? | nt | 24µM* | ? | ? | nt
CCn1c(=O)c(C(C)=O)c(O)c2ccccc21 | -1% | nt | -11% | -3% | -2% | -1%
COC(=O)C(=Cc1ccc(OCc2ccc([N+](=O)[O-])cc2)c(OC)c1)C(=O)OC | ? | 16µM* | 9.5µM* | -1% | 1% | 0%
Cc1cccc(C)c1Nc1oc(-c2ccccc2)nc1-c1ccccc1 | nt | -2% | nt | nt | nt | -4%
CC(C)c1ccc(C(=O)Nc2ccc(CN3CCOCC3)cc2)cc1 | 10% | nt | 11µM* | -3% | -5% | nt
CCOc1ccc(CCNC(=O)c2cc(C)nn2-c2ccccc2)cc1 | -5% | nt | -1% | 2% | 1% | nt

Source: PubChem BioAssay (National Center for Advancing Translational Sciences (NCATS))
